Bioassay records (PubChem)
SW480 rereplic: inducers of DNA re-replication in SW480 colon cancer cells; SW480 DNA re-replication, Hoechst DNA content imaging, 48 h; hit rate 1.8% among 340,000; Potency, µM (top dose mostly 46.1 µM), without a hit: at the top dose re-replication activation, usual class: activators; further: potency means the concentration at half of the fitted maximal effect; % of control where 0% means no effect; nearly all actives have a fitted effect of over 55% in size
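SW480 cells exposed to compounds for 48 hr at 37 C, 5% CO2, then Hoechst-stained 40 min. Nuclear DNA content imaged by fluorescence scanning (405 nm excitation, 500-530 nm emission); re-replication scored as increased high-intensity nuclei.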
TDP1 cell CPT: DT40-hTDP1 cell growth loss with CPT; hit rate 12% among 420,000; chicken DT40 Tdp1-/-;hTDP1 cells + 20 nM CPT, ATP luminescence, 48 h; Potency, µM (doses to about 46.2 µM), inactives show at the highest dose activity change, negative = growth inhibition, usual class: inhibitors; further: potency means the concentration at half of the fitted maximal effect; on the % scale 0 is the no-effect control and ±100 the full control effect; nearly all actives have a fitted effect of over 55% in size
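Cell growth measured by CellTiter-Glo luminescence after a minimum 48 h, 37 C compound exposure with 20 nM CPT in Tdp1-knockout DT40 cells stably expressing hTDP1, seeded 400/well; qHTS titration format.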
BCR signal inh: inhibitors of chronic active B-cell receptor signaling. Potency, µM (series often up to 46.1 µM), inactives show at the highest dose activity change, negative = inhibition, most hits filed as inhibitors. ABC-DLBCL IkBa-CBG/CBR reporter, luminescence ratio, 4 h. AID 493014. hit rate 0.05% among 340,000; active means well fitted inhibition curve with a large enough effect in the signal ratio, with a control signal flat, not every such curve was filed as active; inconclusive means small, poorly fitted or top-dose-only effect, or effect the other way, or a change in a side signal; the % refers to the signal ratio;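 further: potency means the concentration at half of the fitted maximal effect; plate controls were basal doxycycline-induced cells for no effect and cells given 10 µM MG132 for full effect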
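TMD8 ABC-DLBCL cells carrying doxycycline-inducible green luciferase fused to IkappaBalpha plus unfused red luciferase were exposed to compounds (up to 46 uM) for 4 hrs at 37C. Activity came from the overlap-corrected green/red luminescence ratio.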
MCF10A rerep: induces DNA re-replication in MCF 10a normal breast cells; MCF 10A DNA re-replication, Hoechst nuclear intensity, 48 h; Potency, µM (titrated, usually from 46.1 µM), without a hit: at the highest dose activity, positive = re-replication, hits mostly activators; hit rate 2.9% among 350,000; further: potency means the concentration at half of the fitted maximal effect; % of control where 0% means no effect; nearly all actives have a fitted effect of over 50% in size
DT40 TDP1 no CPT: qHTS for Inhibitors of human tyrosyl-DNA phosphodiesterase 1 (TDP1): qHTS in cells in absence of CPT; DT40 Tdp1-/- hTDP1 cells, no CPT, ATP luminescence, 48 h; Potency, µM (series often up to 46.2 µM), for inactives: top-dose activity change, negative = growth inhibition, most hits filed as inhibitors; hit rate 15% among 420,000; AID 686978, 2013; further: potency means the concentration at half of the fitted maximal effect; on the % scale 0 is the no-effect control and ±100 the full control effect; nearly all actives have a fitted effect of over 55% in size
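No-CPT arm: Tdp1-/-;hTDP1 DT40 cells (400/well) plus compounds, incubated ≥48 hr at 37 °C. Readout CellTiter-Glo luminescence.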
IL-1B inflam inh: inhibitors of inflammasome signaling (IL-1 beta secretion); activity change, % at 57.5 µM; THP-1 LPS/ATP IL-1B secretion, AlphaLISA, 16 h; active compounds read low; hit rate 4.7% among 360,000; in the data active means activity change below about -50%; inconclusive means mostly about -30% to -49%; further: on the % scale 0 is the no-effect control and ±100 the full control effect
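THP-1 cells pretreated 1 hr with compounds (up to 57.5 uM final), then stimulated with LPS (250 ng/mL final) plus ATP (1.25 mM final); secreted IL-1B measured by AlphaLISA after 16 hr, decreased signal indicating inhibition.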
Starred values were filed as active, the others as inactive; ? = inconclusive; . = no result given; [ ] = remark or other dose. The list is not random: actives were taken first. Their share in the collection is about 19%. Unless noted, the call rests on the fitted dose curve; in most records, active means well fitted curve in the direction sought with a large enough effect; inconclusive means small, poorly fitted or top-dose-only effect, or another doubt; inactive means no such curve, though single readings can be large; an effect the other way counts as inactive or inconclusive.

SMILES	SW480 rereplic	TDP1 cell CPT	BCR signal inh	MCF10A rerep	DT40 TDP1 no CPT	IL-1B inflam inh
S=C(NCc1ccco1)Nc1ccccn1	-3%	-12%	-1%	-2%	?	5
Cc1cccc(NC(=O)c2sc3nc4c(cc3c2N)CN(Cc2ccccc2)CC4)c1	.	15µM*	.	.	18µM*	.
COC(=O)[C@@]12C[C@@H](CC(=O)N3CCC(c4ccccc4)CC3)C(=O)N(Cc3cccc4ccccc34)C1=CCC(C)(C)C2	.	?	.	.	?	-17
NC(=O)C1(Nc2ccc(-c3ccc(Br)cc3)cc2)CCCC1	12%	-20%	.	?	?	5
CCOc1ccccc1N(CC(=O)NC1CCCCC1)C(=O)c1nsc(Cl)c1Cl	15%	-24%	?	?	26µM*	-11
CCS(=O)(=O)c1c(Nc2ccc(F)c(Cl)c2)sc(C(=O)c2ccccc2)c1N	.	-19%	.	.	?	.
COc1ccc(NC(=O)CSc2nc3c(oc4ccccc43)c(=O)n2Cc2ccco2)cc1Cl	.	?	.	.	21µM*	.
Cc1cc(S(=O)(=O)Nc2ncnc3sccc23)ccc1F	.	-6%	.	.	-12%	13
COc1ccc(CCC(=O)NC2CCCN(Cc3ccc(Cl)cc3)C2)cc1OC (centres undefined)	-2%	-26%	-2%	9%	?	5
Cc1ccn2c(Nc3c(C)cccc3C)c(-c3ccc(Cl)s3)nc2c1	.	13µM*	.	.	18µM*	.
COc1ccc(S(=O)(=O)N2CCOC2CNC(=O)C(=O)NCc2ccccn2)cc1OC (centres undefined)	.	?	.	.	6%	-15
O=[N+]([O-])c1ccc(/C=N/Nc2nc(N3CCCCC3)nc(N3CCCCC3)n2)cc1	-6%	?	-9%	-1%	16µM*	-14
CC(NC(=O)c1cc2c(s1)CS(=O)(=O)C2)c1ccccc1 (centres undefined)	1%	-6%	4%	-8%	-10%	-5
CC(=O)Nc1cccc(-c2cnc(N)c(C(=O)c3cccnc3)n2)c1	25%	8.2µM*	?	?	10µM*	-99*
FC(F)Sc1ccc(NC(=S)NCC2CCCCC2)cc1	?	?	?	?	?	-92*
O=C(O)CC1(CC(=O)NCc2cc(F)cc3c2OCOC3)CCCCC1	-14%	18%	0%	1%	14%	11
Cc1cccnc1C(NC(=O)C1CCN(Cc2ccc(Cl)cc2)CC1)c1ccc(F)cc1 (centres undefined)	.	26µM*	.	.	21µM*	?
CCc1ccccc1NC(=O)CN(C)S(=O)(=O)c1cccc2nsnc12	.	?	.	.	1%	.
O=C(Nc1nccs1)c1cn(-c2ccccc2)nc1-c1ccccc1	23%	?	?	8%	?	-63*
CC[n+]1cccc(-c2nc3ccccc3s2)c1	0%	?	-13%	-7%	10%	57
COc1cc(/C=C/C(=O)c2cccc([N+](=O)[O-])c2)cc(OC)c1OC	?	5.8µM*	-9%	?	5.2µM*	-61*
CCC(C)NCCC(=O)Nc1ccc(Cl)c(S(=O)(=O)Nc2ccc(Cl)cc2)c1 (centres undefined)	26%	?	?	13µM*	?	-51*
O=C(NCc1ccco1)/C(=C/c1cccc(C(F)(F)F)c1)c1nc2ccccc2[nH]1	?	9.2µM*	?	23µM*	5.8µM*	-115*
CCn1c2ccccc2c2cc(NC(=O)C(C)C)ccc21	-5%	?	?	-6%	26µM*	-23
COc1cccc(-c2cnc3c(c2)C(=O)N([C@H](C)CO)C[C@@H](C)[C@H](CN(C)C(=O)Nc2ccccc2F)O3)c1	.	-1%	.	.	0%	16
SMILES	SW480 rereplic	TDP1 cell CPT	BCR signal inh	MCF10A rerep	DT40 TDP1 no CPT	IL-1B inflam inh
Cc1cc(Nc2ccc(O)cc2)ccc1N	.	5µM*	8%	.	3.2µM*	.
Cc1cccc(CNc2ncncc2-c2ccccc2Cl)c1	.	-11%	.	.	?	.
O=C(Nc1nnc(S(=O)(=O)N2CCCc3ccccc32)s1)c1cccc(Cl)c1	.	?	.	.	18µM*	.
Nc1nc2n(n1)C(c1cccs1)CC(c1ccc(F)cc1)N2 (centres undefined)	-6%	-11%	-7%	21%	2%	-8
CCN1CCN(CCc2nc3cc(NC(=O)COc4ccc(Cl)cc4)ccc3n2C)CC1	21%	?	3%	17%	?	?
Cc1ccc(CS(=O)(=O)Cc2ccc(C(=O)NCCc3ccc(Cl)cc3)o2)cc1	.	-17%	-5%	.	-13%	.
Brc1cc2ccccc2[n+](Cc2ccccc2)c1	?	?	-3%	21%	12µM*	17
CC(/C=C/c1ccc(Cl)o1)=C\C(=O)O	-6%	-7%	9%	-3%	-4%	-4
O=C(Oc1cccc(/C=N/Nc2nc(Nc3ccccc3)nc(N3CCOCC3)n2)c1)c1ccco1	?	21µM*	?	?	23µM*	1
CC(C)(C)c1ccc(OCC(=O)N(c2ccccn2)C2CCCCC2)cc1	11%	?	-1%	10%	15µM*	16
Cc1cc2ccccn2c1C(=O)c1ccccc1Br	?	16µM*	?	?	?	10
Cc1c(C(=O)NCc2cccc(Cl)c2)sc(=O)n1Cc1ccc(C(=O)N(C)C)cc1	.	16µM*	.	.	?	-12
Cc1oc(-c2ccc(C(=O)NCc3ccc(F)cc3)cc2)nc1CS(=O)c1ccccc1 (centres undefined)	.	?	.	.	21µM*	.
CCOC(=O)N1CCN(c2c(NCc3ccccc3Cl)c(=O)c2=O)CC1	?	18µM*	-14%	?	29µM*	3
COC(=O)c1ccc(C)c(NS(=O)(=O)c2ccc(OC)cc2)c1	0.26µM*	0.29µM*	?	?	0.23µM*	0
Cc1nc(NCCc2ccccc2)c2oc3ccccc3c2n1	2%	8.2µM*	28%	-180%[0.0737 µM]	9.2µM*	2
Cc1c(C(=O)NCc2ccc(C(C)C)cc2)sc(=O)n1Cc1ccc(S(=O)(=O)N(C)C)cc1	.	13µM*	.	.	9.2µM*	-25
CC(OC(=O)[C@@H](NC(=O)OCc1ccccc1)C(C)C)C(=O)Nc1ccc(N2CCOCC2)cc1 (some centres undefined)	3%	21µM*	.	-7%	?	0
O=C(c1cccnc1)N1c2ccccc2Sc2ccccc21	-25%	15µM*	?	4%	15µM*	-16
